NIH3T3 tox: Cytotoxic Profiling in NIH 3T3 Cell Line of Diverse Libraries Using Quantitative High-Throughput Screening | NIH 3T3 viability, CellTiter-Glo ATP luminescence, 48-72 h | Potency, µM (titrated, usually from 96.7 µM), for inactives: at the highest dose activity change, negative = cytotoxicity, actives largely listed as inhibitors | 94,000 compounds, 4.3% hits; note: nearly all actives have a fitted effect of over 55% in size
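First NIH 3T3 cells are plated at 400 cells/well; next compound is pinned in; then plates incubate 48 or 72 hr at 37 °C; finally CellTiter-Glo is added and luminescence read after 10 min.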
hNpr1 antagonist: Natriuretic polypeptide receptor (hNpr1) antagonism - Primary qHTS. Potency, µM (doses to about 46.3 µM), for inactives: at the top dose activity change, negative = inhibition, hits mostly inhibitors. 76,000 compounds, 1.6% hits. Atrial natriuretic peptide receptor 1 (Homo sapiens), P16066. AID 1347048, 2019. HEK293 hNpr1 GloSensor cGMP, ANP-stimulated luminescence; calls by dose curve; note: nearly all actives have a fitted effect of over 60% in size
Target sequence (P16066 whole entry, looked up): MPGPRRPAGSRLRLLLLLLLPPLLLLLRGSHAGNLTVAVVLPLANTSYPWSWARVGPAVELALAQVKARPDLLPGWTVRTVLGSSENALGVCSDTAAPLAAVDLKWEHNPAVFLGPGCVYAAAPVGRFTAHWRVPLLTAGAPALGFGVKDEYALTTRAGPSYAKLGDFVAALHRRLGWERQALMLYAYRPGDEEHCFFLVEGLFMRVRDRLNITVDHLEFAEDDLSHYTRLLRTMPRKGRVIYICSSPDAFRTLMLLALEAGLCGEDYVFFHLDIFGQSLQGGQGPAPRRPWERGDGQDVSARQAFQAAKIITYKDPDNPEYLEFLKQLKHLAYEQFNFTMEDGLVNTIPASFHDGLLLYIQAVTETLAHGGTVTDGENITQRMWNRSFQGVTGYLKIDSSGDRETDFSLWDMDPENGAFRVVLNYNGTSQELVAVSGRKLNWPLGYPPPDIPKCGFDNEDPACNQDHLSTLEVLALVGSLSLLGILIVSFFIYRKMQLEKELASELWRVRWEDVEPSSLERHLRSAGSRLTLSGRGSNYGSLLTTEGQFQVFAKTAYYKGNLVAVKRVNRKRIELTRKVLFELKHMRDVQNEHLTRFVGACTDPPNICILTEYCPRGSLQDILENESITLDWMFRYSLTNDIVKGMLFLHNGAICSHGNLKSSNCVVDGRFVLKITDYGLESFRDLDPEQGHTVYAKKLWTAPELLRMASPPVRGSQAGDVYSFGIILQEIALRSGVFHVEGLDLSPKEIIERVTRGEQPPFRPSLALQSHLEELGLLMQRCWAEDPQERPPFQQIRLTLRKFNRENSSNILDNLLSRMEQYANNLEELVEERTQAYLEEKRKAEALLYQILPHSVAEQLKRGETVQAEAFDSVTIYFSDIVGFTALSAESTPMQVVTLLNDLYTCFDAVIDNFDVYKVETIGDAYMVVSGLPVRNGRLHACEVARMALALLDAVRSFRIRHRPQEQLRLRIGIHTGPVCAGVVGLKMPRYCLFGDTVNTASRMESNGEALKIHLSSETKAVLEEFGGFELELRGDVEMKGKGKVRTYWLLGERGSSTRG
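Compound pre-incubated 30 min at room temperature on GloSensor-loaded HEK293 cells stably carrying hNpr1 and the pGS-40F cGMP biosensor. Stimulation uses hNppA at 0.1 nM final; luminescence is taken at baseline and 20 min post-agonist.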
HEK cytotox: Cytotoxic Profiling in HEK 293 Cell Line of Diverse Libraries Using Quantitative High-Throughput Screening; AID 1345083, 2018; Potency, µM (doses to about 115 µM), for inactives: at the top dose activity change, negative = cytotoxicity, hits mostly inhibitors; HEK 293 viability, ATP luminescence (CellTiter-Glo), 48-72 h; 94,000 compounds, 6.6% hits; note: nearly all actives have a fitted effect of over 60% in size
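qHTS cytotoxicity; HEK 293, 250 cells/well; compound pinned; 48 or 72 hr, 37 degree Celsius, 5% CO2, 95% humidity; CellTiter-Glo, 10 min RT; luminescence (ATP).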
FLuc inh: Firefly luciferase inhibition profiling of diverse chemical library using quantitative high-throughput screening; Luciferin 4-monooxygenase (Photinus pyralis), P08659; purified P. pyralis luciferase, luminescence, biochemical; Potency, µM (doses to about 115 µM), actives largely listed as inhibitors; 76,000 compounds, 2.5% hits; AID 1347043, 2019; note: nearly all actives have a fitted effect of over 65% in size
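Purified P. pyralis luciferase (10nM final) in 50mM Tris acetate pH 7.5, 10mM Mg acetate, 0.01% Tween-20, 0.05% BSA with 10uM D-luciferin and 10uM ATP. Compounds titrated qHTS. Luminescence imaged on CCD.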
* = called active by the depositor; i = inactive; u = inconclusive; x = no result shown; ! = a repeat was not active; [ ] = dose if it differs, or a comment. Hits are enriched below; roughly 11% of the tested compounds scored in any of these assays. Unless noted, calls come from the whole dose curve; as a rule, active = well fitted curve in the direction sought with a large enough effect; inconclusive = small, poorly fitted or top-dose-only effect, or another doubt; inactive = no such curve, though single readings can be large; an effect the other way counts as inactive or inconclusive. % is set by controls: 0 for no effect and ±100 for the full control effect; potency is the fitted concentration of half-maximal effect.

SMILES	NIH3T3 tox	hNpr1 antagonist	HEK cytotox	FLuc inh
O=S(=O)(c1ccccc1Cl)N1CCCC(CO)(Cc2cccc(Cl)c2)C1 (centres undefined)	u	-27%	25µM*	i
Cc1ccc(-c2cc(C(=O)NCCc3ccc(F)cc3)c3cnn(C)c3n2)c(C)c1	u	x	40µM*	x
COc1cccc(Cn2c(=O)c3ccnn3c3ccc(C(=O)NCCCN(C)C)cc32)c1	35µM*	-2%	40µM*	i
Cc1ccc(C(=O)N(C)C2CCCc3ccccc32)cc1 (centres undefined)	u	-7%[70.6 µM]	79µM*	35µM*
COc1ccc(CN(C)CC2CCN(CCc3ccc(F)cc3)CC2)cc1Cn1cccn1	40µM*	-3%	28µM*	i
COc1ccc2nc3n(c2c1)[C@@H](CNCC(C)(C)C)COC3	32µM*	3%[70.6 µM]	u	i
COCCn1ccc2c(C3=CCOCC3)nc(-c3ccc4c(c3)CNC4=O)cc21	u	-1%[70.6 µM]	u	u
Cc1ccc([S+](=O)([O-])NC2CCCN(c3ccc4nnc(-c5ccccc5)n4n3)C2)cc1 (centres undefined)	u	x	25µM*	x
COCCn1c(C)cnc1CC1CCCN(S(=O)(=O)c2cccc(OC)c2)C1 (centres undefined)	-29%	x	u	x
CC(=O)Nc1ccc(S(=O)(=O)N[C@H]2CO[C@H]3[C@@H]2OC[C@@H]3Nc2nccc(-c3cccs3)n2)cc1	u	u	35µM*	i
Cc1noc(C)c1-c1cc2c(cc(C)n2C)c(Nc2ccncn2)n1	20µM*	-18%[70.6 µM]	u	i
CC1(c2ccccc2)N(Cc2ccc(O)cc2)C(=O)OC12CCN(C(=O)C1CCC1)CC2 (centres undefined)	u	4%[70.6 µM]	u	i
CC1(COc2ccccc2)COc2ccc(C(=O)N3CCN(c4ccccn4)CC3)cc2N1 (centres undefined)	u	-12%	u	i
COc1ccc(CCC(=O)Nc2cccc(-c3nnc4n3CCCC4)c2)cc1	-7%	6%	-11%	i
CCc1nc2c(c(-c3ccc(Cl)cc3)n1)CN(C(=O)Nc1ccc(Cl)cc1)CC2	u	-12%	u	i
Cc1cccc(-c2noc([C@@H]3Cc4nc[nH]c4CN3C(=O)NC3CCCCC3)n2)c1	71µM*	-5%[70.6 µM]	u	40µM*
CCCN1C(=O)CCc2cc(NC(=O)c3ccc(C)cc3)ccc21	u	-14%	u	32µM*
CCOc1ccc(CN2C[C@@H](NC(=O)c3cccnc3)C[C@H]2CO)cc1	-19%	4%	-21%	i
Cc1ccccc1Cc1c(C)nc2c(C(=O)NCCc3noc(-c4cccnc4)n3)cnn2c1C	u	x	89µM*	x
CN1C[C@H](C(=O)N2CCN(c3ccccn3)CC2)C[C@H]1c1cccc(C(F)(F)F)c1	u	-28%[70.6 µM]	89µM*	i
CNC(=O)C1(C)CN(Cc2ccccc2)Cc2ccc(NCC(C)C)nc21 (centres undefined)	u	u	u	i
COc1cccc(CNC(=O)c2c(C)noc2-c2cccs2)c1	u	-3%	u	i
C=C(C)C(C)(C)C(=O)N1CCCC(N2CCN(c3ccccc3OC)CC2)C1 (centres undefined)	1%	3%	u	i
COc1cccc(-c2ccc(C(=O)NCCNC(=O)Cc3ccccn3)cc2)c1	-15%	x	u	x
COC(=O)[C@@H]1Cc2c([nH]c3ccccc23)[C@H]2C[C@H](NCCc3cnc[nH]3)C[C@@H](c3ccccc3F)N21	u	-21%	22µM*	i
SMILES	NIH3T3 tox	hNpr1 antagonist	HEK cytotox	FLuc inh
CCOc1ccc2c(n1)CCN(C(=O)Nc1ccc(C)c(C)c1)C2	u	-10%	u	28µM*
COc1ccccc1-n1c(=O)c(C(=O)NCc2ccccc2F)nc2cccnc21	-12%	x	i	x
COc1ccc(Nc2cnc3ccc(-c4ccc(OC)c(OC)c4)nn23)cc1OC	20µM*	-4%[70.6 µM]	89µM*	u
COc1cccc(CN2C(=O)CCCCC2C(=O)N2CCc3ccccc3C2)c1 (centres undefined)	-21%	-1%	u	i
CC(C)(C)c1ccnc(N[C@H]2CO[C@H]3[C@@H]2OC[C@@H]3NS(=O)(=O)c2cccs2)n1	79µM*	10µM*	u	u
Cc1nn(-c2ccccc2)c(C)c1[C@@H]1C=C[C@@H](NC(=O)c2ccco2)C1	u	35µM*	u	i
CCCNC(=O)c1coc(COc2ccc3c(c2)C(c2ccc(C)cc2)N(C(=O)C2CC2)CC3)n1 (centres undefined)	u	-8%	u	i
COc1ccccc1-c1ccc2c(n1)CN(Cc1ccccc1C)C(=O)CO2	-17%[138 µM]	-10%[70.6 µM]	u	i
O=C(c1ccc2nnc(CC3CC3)n2c1)N1CCOCC1	-8%[138 µM]	x	-2%[172 µM]	x
CCc1ccc(NC(=O)Cn2c(N3CCc4ccccc4C3)nc(C)cc2=O)cc1	u	-17%	u	i
COc1cccc(C(=O)N2CCN(C(=O)c3cccc(-c4ccccn4)c3)CC2)c1	-20%	x	u	x
N#Cc1cccc(NC(=O)c2cccc(CN3CCN(CCO)CC3)c2)c1	-7%	-18%	u	i
N#Cc1ccc(-c2c(-c3ccccc3)ncn2CCNc2cccnc2)cc1	-12%	-28%	-22%	i
Oc1ccccc1CN1CCC(n2cc(-c3ccc(F)cc3)nn2)CC1	-9%	-6%	u	i
CC(C)C(=O)N1CCc2c(n(Cc3ccccc3)n(-c3ccccc3)c2=O)C1	22µM*	-3%[70.6 µM]	4%[172 µM]	i
CCc1cccc(NC(=O)C2CCc3ncc(-c4ccsc4)n3C2)c1 (centres undefined)	u	-4%	45µM*	i
O=C(c1cc(Cl)ccc1F)N1CCC(Cc2nc(-c3cnccn3)no2)CC1	u	0%	u	i
CN1C(=O)[C@@H]2C[C@@H](CN2Cc2ccnc3ccccc23)Oc2ccccc21	89µM*	-29%[70.6 µM]	u	i
O=C(NCCc1ccc(Cl)cc1)c1nc2sccn2c1Br	-15%	16%	-21%	18µM*

Assay outcomes as filed in PubChem.
